Screening data as filed in PubChem.
HSF-1 act – increases HSF-1 driven luciferase reporter signal; activation, % at 9 µM; NIH3T3-HGL HSF-1 luciferase reporter, MG132, 8 h; 100% = twice DMSO control signal; 300,000 tested, 1.7% active;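 active means mean replicate activation of at least 50% with a set share of replicates each reaching 50%; inconclusive means only one of those two conditions met; inactive means mean below 50% and too few replicates reaching it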;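 further: 0% = median of the neutral control wells and 100% = twice that signal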
GAA850 FXN act – frataxin GAA850 promoter activation; HEK293 lucGAA850 FXN promoter luciferase reporter, 24 h; percent of 10 µM SAHA response; activation, % at 6 µM; 360,000 tested, 0.56% active;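 active means activation above the average of all compounds screened plus 3 SD, cutoff fixed separately per campaign, cut at about 7.5% in these data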;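 further: 0% = DMSO wells and 100% = 10 µM SAHA wells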
HSP90 refold inh – blocks HSP90-mediated luciferase refolding in reticulocyte lysate; Rabbit reticulocyte lysate, luciferase refolding luminescence, 3 h; inhibition, % at 5.6 µM; 290,000 tested, 0.91% active; AID 1789;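 active means inhibition above the screen-wide mean plus 3 SD, computed separately per campaign, cut at about 16% in these data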;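 further: 0% = DMSO wells and 100% = 60 µM geldanamycin wells; inhibitors lower the luminescence because luciferase stays unfolded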
AHR activator – human AHR activation; P35869; AHR-responsive luciferase reporter cells, luminescence; activation, % at 5 µM; 320,000 tested, 2.5% active; AID 2796; in the data active means activation above about 47%;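 further: 0% = vehicle wells and 100% = reference agonist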
DAX1 inh – inhibits human nuclear receptor DAX1; AID 504766; 340,000 tested, 0.99% active; inhibition, % at 6.75 µM; HEK293 Gal4-DAX1 luciferase reporter, luminescence;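 active means inhibition above the mean over all tested compounds plus 3 SD, cut at about 4.2% in these data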;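 further: 0% = DAX1-transfected cells with DMSO and 100% = empty-vector control cells with DMSO; inhibition shows as a rise in luminescence from relieved DAX1 repression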
HSF1 inh – HSF1 inhibition | NIH3T3-HGL HSE-luciferase, MG132-induced, luminescence 8 h; active compounds read low | activity change, negative = inhibition, % at 7.5 µM (by protocol) | 300,000 tested, 0.77% active | AID 2098;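 active means more than half of replicate wells show activity change below -50%, luminescence cut by over half; inconclusive means some wells, but at most half, below -50%; inactive means no replicate well below -50%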;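 further: luciferase reports HSF-1 transcriptional activity via heat shock element; 0% = median of DMSO wells and -100% = zero luminescence signal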
AHR act cf – confirmation of human aryl hydrocarbon receptor activators; shares compounds with AHR activator; human cells, AHR-responsive luciferase reporter, luminescence; activation, % at 9 µM; 2,300 tested, 87% active; AID 2845; in the data active means activation above about 49%;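 further: HepG2 hepatoma cells carrying a DRE-driven firefly luciferase reporter; 0% = vehicle wells and 100% = reference agonist wells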
PXR act counter – counter-screen for AHR activators: human PXR activators. cell-based PXR reporter, luciferase luminescence. activation, % at 11.6 µM. 2,300 tested, 88% active. shares compounds with AHR activator; in the data active means activation above about 11%;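 further: human hepatoma DPX-2 cells expressing full-length human PXR; 0% = DMSO and 100% = reference agonist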
Numbers without * were called inactive; u = inconclusive; x = no result shown. Hits are enriched below; roughly 5.9% of the tested compounds scored in any of these assays.

SMILES	HSF-1 act	GAA850 FXN act	HSP90 refold inh	AHR activator	DAX1 inh	HSF1 inh	AHR act cf	PXR act counter
CN(C)CCN1C(=O)c2oc3ccccc3c(=O)c2C1c1ccc(F)cc1 (stereo not given)	19.0	-2.1	0.5	-0.7	0.3	6.2	x	x
O=C(CN(CC1CCCO1)C(=O)CNS(=O)(=O)c1ccccc1)NCc1ccc(F)cc1 (stereo not given)	-1.4	-0.1	-0.7	-4.1	0.8	-4.2	x	x
O=C(Nc1ccc2c(c1)OCO2)N1CCOCC1	7.6	1.0	0.7	44.3	-0.2	-1.8	x	x
C=CCn1c(O)c(N=NC(=S)Nc2ccccc2F)c2ccccc21	21.1	-2.1	0.3	136.9*	-1.8	11.1	82.7*	78.7*
COc1ccc(-c2[nH]c(-c3cc(OC)c4c(c3)OCO4)nc2-c2ccccc2)cc1	-5.8	0.7	-0.1	107.2*	-0.8	-6.4	54.0*	56.9*
Cc1cccc(Cc2nnc(CCC(=O)N3CCCCC3c3nccs3)o2)c1 (stereo not given)	29.2	2.7	-1.6	3.3	-0.4	15.4	x	x
O=C(/C=C/c1ccc([N+](=O)[O-])cc1)Nc1ncc([N+](=O)[O-])s1	x	0.1	0.4	x	4.0	x	x	x
Cc1ccc(C(=O)c2sc3c(c2N)c(=O)[nH]c(=O)n3CCc2ccccc2)cc1	35.7	4.0	-1.7	86.0*	0.7	3.2	92.5*	42.4*
[O-][n+]1ccc(CC(O)(C(F)(F)F)C(F)(F)F)cc1	x	-0.5	x	x	-0.1	x	x	x
O=C(N/N=C/c1c[nH]c2ccccc12)C1COc2ccccc2O1 (stereo not given)	-7.4	-1.7	0.4	92.3*	-1.8	-6.7	72.0*	x
CON/C=C(\C=Nc1ccc(Cl)cc1)c1ncc(C(F)(F)F)cc1Cl	3.2	0.0	-1.3	112.2*	0.1	3.0	93.1*	13.8*
Cc1cc(SCC(=O)c2ccc(Cl)cc2)nc(=O)[nH]1	10.5	1.8	5.3	-4.2	0.7	10.9	x	x
O=C(O)c1ccc(CSc2nnnn2-c2ccc(F)cc2)cc1	-2.5	1.6	-4.5	-0.7	0.3	0.1	x	x
COc1ccccc1-n1c(SCC(=O)Nc2ccc(NC(C)=O)cc2)nc2c([nH]c3ccccc32)c1=O	29.8	-1.1	5.8	81.4*	1.5	20.0	99.5*	119.2*
COc1cccc(C(=O)Nc2ccncc2)c1OC	16.0	1.1	-5.2	10.0	-1.1	1.4	x	x
CCOCC(=O)Nc1cccc(-c2nc3cccnc3s2)c1C	-7.0	1.1	-3.7	87.9*	0.8	1.2	106.7*	x
CC(C)n1cnc2c(Nc3ccc(F)c(Cl)c3)nc(NCCO)nc21	8.3	5.2	-4.2	92.5*	-0.9	10.8	69.0*	135.0*
CCOC(=O)/C=C1\CN(C(C)c2ccccc2)S(=O)(=O)c2ccccc21 (stereo not given)	-3.6	0.6	-2.5	1.1	2.2	-3.6	x	x
c1ccc(-c2nc(-c3ccccn3)nc(-c3ccccn3)n2)nc1	x	-1.0	-0.9	9.9	-0.5	5.7	x	x
O=C(NC(=S)Nc1ccc(F)c(Cl)c1)C1CC1	1.8	3.0	-4.2	92.6*	2.1	11.9	95.3*	x
C=CCOn1c(C)c(C(C)=O)c2c3nonc3ccc21	-20.3	0.4	0.5	80.9*	-1.3	-18.6	70.9*	47.7*
CCc1ccc(-c2nn(Cc3ccccc3)cc2C(=O)NCC2CCCO2)cc1 (stereo not given)	x	0.6	x	6.0	-0.4	x	x	x
Cc1cc(NC(=O)NC(=O)c2cccc(OC(F)(F)C(F)F)c2)n[nH]1	27.2	2.9	0.7	156.8*	1.1	8.4	103.5*	17.0*
Cc1ncc([N+](=O)[O-])n1CC(=O)Nc1ccc(Br)cc1	-3.0	-2.8	1.0	2.4	-1.1	-1.3	x	x
O=C(Nc1ccc(Br)cc1)C1OCCc2ccccc21 (stereo not given)	x	5.4	-2.9	103.3*	2.4	x	106.8*	116.4*
Cc1c(/C=N/NC(N)=O)c2ccccn2c1C(=O)c1ccc(F)cc1	29.8	6.3	6.1	90.3*	-0.6	-4.1	26.3	77.4*
COc1cccc(CN(C)C(=O)CCN=C2NS(=O)(=O)c3ccccc32)c1	x	-0.4	x	4.3	0.2	x	x	x
